Shown are actives, neighbours in structure and some others; about 13% of the full set was active somewhere.
USP17 inh – inhibitors of human USP17 deubiquitinase; AID 1645855; A8MUK1; inhibition, % at 50 µM; hit rate 6.5% among 47,000; purified USP17, Ub-rhodamine cleavage fluorescence, 3 h
USP8 block – human USP8 deubiquitinase inhibition | P40818 | purified USP8, Ub-rhodamine cleavage fluorescence, 30 min | inhibition, % at 20 µM | hit rate 4.2% among 47,000
USP10 inh – blocks human USP10 ubiquitin-rhodamine cleavage. hit rate 1.1% among 47,000. Q14694. purified USP10, Ub-rhodamine fluorescence, 60 min. inhibition, % at 20 µM
Target sequence (Q14694 whole entry, looked up): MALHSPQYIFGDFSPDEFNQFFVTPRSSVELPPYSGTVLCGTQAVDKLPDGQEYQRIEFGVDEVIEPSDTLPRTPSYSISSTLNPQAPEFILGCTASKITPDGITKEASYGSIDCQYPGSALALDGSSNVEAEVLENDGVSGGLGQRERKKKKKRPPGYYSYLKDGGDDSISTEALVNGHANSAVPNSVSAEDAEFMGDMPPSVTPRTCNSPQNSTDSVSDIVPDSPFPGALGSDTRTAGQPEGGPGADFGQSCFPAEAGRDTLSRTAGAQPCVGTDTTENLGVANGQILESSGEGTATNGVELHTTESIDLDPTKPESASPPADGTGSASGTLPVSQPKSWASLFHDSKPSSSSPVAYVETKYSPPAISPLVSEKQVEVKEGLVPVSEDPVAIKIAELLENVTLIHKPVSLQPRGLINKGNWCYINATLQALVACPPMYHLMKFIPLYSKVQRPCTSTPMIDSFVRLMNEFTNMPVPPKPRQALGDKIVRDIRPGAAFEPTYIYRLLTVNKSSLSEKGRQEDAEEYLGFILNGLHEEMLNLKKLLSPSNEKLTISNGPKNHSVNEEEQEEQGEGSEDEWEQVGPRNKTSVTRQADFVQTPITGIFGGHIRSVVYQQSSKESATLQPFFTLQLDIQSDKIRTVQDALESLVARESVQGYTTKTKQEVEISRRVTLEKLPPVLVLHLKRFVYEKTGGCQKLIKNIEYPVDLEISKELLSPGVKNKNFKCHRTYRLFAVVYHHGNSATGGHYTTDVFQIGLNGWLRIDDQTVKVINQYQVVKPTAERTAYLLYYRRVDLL
UCHL1 inh – inhibitors of human UCHL1 deubiquitinase. purified UCHL1, Ub-rhodamine cleavage fluorescence. hit rate 0.2% among 47,000. inhibition, % at 20 µM
USP7 block – human USP7 deubiquitinase inhibition | Q93009 | purified USP7, Ub-rhodamine cleavage fluorescence | inhibition, % at 20 µM | hit rate 0.3% among 47,000 | AID 1645854
USP30 inh – inhibitors of human USP30 deubiquitinase | AID 1645860 | Q70CQ3 | hit rate 5.3% among 47,000 | inhibition, % at 25 µM | purified USP30, Ub-rhodamine cleavage fluorescence
* marks the source's active call; other numbers are inactive results. Rule as the data show it: active = inhibition above about 30%; inactive = the rest.

For CC(C)(C)C(=O)C1C2C(=O)N(Cc3ccccc3)C(=O)C2C2c3ccccc3C=CN12 (configuration not stated) the results were USP17 inh 56*, USP8 block 81*, USP10 inh -6, UCHL1 inh 1, USP7 block -9 and USP30 inh -95.
For COc1cccc(CN2C[C@@]34CN(C(=O)c5ccncc5)C[C@@H](C[C@@H]3S2(=O)=O)O4)c1 the results were USP17 inh -14, USP8 block -33, USP10 inh 3, UCHL1 inh -1, USP7 block -1 and USP30 inh 8.
For CC(C)(C)OC(=O)N1CCC[C@]2(CCC(=O)N2)[C@H]1c1ccc(F)cc1 the results were USP17 inh 12, USP8 block 25, USP10 inh 1, UCHL1 inh 2, USP7 block 0 and USP30 inh 31*.
`Cc1ccc(CNC(=O)CCCc2nnc3c(=O)n(-c4cccc(F)c4)ccn23)cc1` gave USP17 inh 14, USP8 block 36*, USP10 inh -3, UCHL1 inh 2, USP7 block 5 and USP30 inh 5.
Screening CCCn1c(=O)[nH]c2cc(-c3noc(C4CCCO4)n3)ccc21 (configuration not stated) returned USP17 inh 12, USP8 block 15, USP10 inh 0, UCHL1 inh 2, USP7 block -1 and USP30 inh -308.
Screening CC1(C)CC(=O)c2c(C#N)sc(C#N)c2C1 returned USP17 inh 18, USP8 block 60*, USP10 inh -6, UCHL1 inh -15, USP7 block -46 and USP30 inh -260.
For Cc1cc(-c2cnc(C(C)C)nc2-c2ccc(CNC(=O)CC3C=CCC3)cc2)on1 (configuration not stated) the results were USP17 inh 13, USP8 block -1, USP10 inh -1, UCHL1 inh -2, USP7 block -27 and USP30 inh 1.
Cc1ccc(S(=O)(=O)N2CCN(C(=O)CN3c4ccccc4CC3C)CC2)c(C)c1 (configuration not stated) was read as USP17 inh -7, USP8 block 37*, USP10 inh -12, UCHL1 inh -6, USP7 block -1 and USP30 inh -129.
Screening CN(CCc1noc(-c2ccc(Cl)cc2)n1)C(=O)c1ccc(C#N)cc1 returned USP17 inh -1, USP8 block -3, USP10 inh 2, UCHL1 inh -1, USP7 block -8 and USP30 inh 0.
COc1ccc(-c2nc(-c3nnn(Cc4cccc(F)c4)c3C)no2)c(OC)c1 was read as USP17 inh -5, USP8 block 3, USP10 inh 11, UCHL1 inh 5, USP7 block 7 and USP30 inh 32*.
`Cc1ccc(CCNC(=O)c2nn(C34CC5CC(CC(C5)C3)C4)cc2[N+](=O)[O-])cc1` gave USP17 inh 9, USP8 block -19, USP10 inh 17, UCHL1 inh 7, USP7 block 14 and USP30 inh 47*.
For COCCn1ccc(-c2cc(C(=O)N3CCC(N(C)C)C3)c3ccccn23)n1 (configuration not stated) the results were USP17 inh -61, USP8 block -92, USP10 inh -4, UCHL1 inh -4, USP7 block -2 and USP30 inh -229.
Cc1ccc(C(=O)NCC2COCCO2)cc1NC(=O)c1nsc2ccccc12 (configuration not stated) was read as USP17 inh -18, USP8 block -2, USP10 inh 0, UCHL1 inh 0, USP7 block -7 and USP30 inh -4.
COc1ccc(C(=O)N2CCN(C(=O)c3cc(-c4ccc(Cl)cc4)n[nH]3)CC2)cc1OC was read as USP17 inh 0, USP8 block 6, USP10 inh 9, UCHL1 inh -2, USP7 block 0 and USP30 inh 2.
Screening O=C(c1cccc(F)c1)N1CCC(Nc2cccnc2)C1 (configuration not stated) returned USP17 inh -90, USP8 block 25, USP10 inh -4, UCHL1 inh -23, USP7 block -45 and USP30 inh inactive.
COc1cccc(N2CC(=O)Nc3c(oc4nc(-c5ccccc5)cc(C)c34)C2=O)c1 was read as USP17 inh 3, USP8 block 32*, USP10 inh 26, UCHL1 inh 8, USP7 block 8 and USP30 inh 37*.
`COc1ccc(-c2nccn3cc(C(=O)NCc4nc5ccccc5n4C)nc23)cc1` gave USP17 inh -8, USP8 block 36*, USP10 inh -9, UCHL1 inh -18, USP7 block -19 and USP30 inh -254.
COc1ccc(C)cc1NC(=O)C1CC(=O)Nc2nc3ccccc3n21 (configuration not stated) was read as USP17 inh 70*, USP8 block 29, USP10 inh 29, UCHL1 inh 4, USP7 block 10 and USP30 inh 12.
For Cc1nnc2c(Nc3ccc4c(c3)n(C)c(=O)n4C)nc3ccccc3n12 the results were USP17 inh 5, USP8 block 1, USP10 inh 2, UCHL1 inh 1, USP7 block -5 and USP30 inh 17.
CCC(C)C(NC(=O)C(CCC(N)=O)NC(=O)C(C)(C)NC(C)=O)C(=O)NC(C(=O)NC(C)(C)C(=O)N1CCCC1C(=O)NC(CC(C)C)C(=O)NC(CC(C)C)C(=O)NC(C)(C)C(=O)N1CCCC1C(=O)NC(CO)CC(C)C)C(C)CC (configuration not stated) was read as USP17 inh 3, USP8 block 30, USP10 inh 10, UCHL1 inh 13, USP7 block -23 and USP30 inh -35.
Screening CN(C)c1ccc(C2CC(=O)c3ccccc3N2)cc1 (configuration not stated) returned USP17 inh -37, USP8 block -14, USP10 inh -2, UCHL1 inh -4, USP7 block -14 and USP30 inh -328.
Cc1c(CC(=O)Nc2nn[nH]n2)c(=O)oc2cc3c(cc12)CCC1(CCCCC1)O3 was read as USP17 inh 0, USP8 block -253, USP10 inh 21, UCHL1 inh 0, USP7 block -31 and USP30 inh 58*.
`O=C(Nc1ccc2snnc2c1)Nc1ccc(F)cc1F` gave USP17 inh -14, USP8 block 74*, USP10 inh 28, UCHL1 inh 2, USP7 block 15 and USP30 inh -39.
Screening O=C(O)CNC(=O)[C@H](Cc1ccccc1)NC(=O)N1CCn2c1nc1ccccc12 returned USP17 inh 2, USP8 block -6, USP10 inh 2, UCHL1 inh 0, USP7 block -4 and USP30 inh 2.
Screening O=C(CC1C(=O)N(C2CCCC2)c2nc3ccccc3n21)Nc1cccc(F)c1 (configuration not stated) returned USP17 inh 5, USP8 block 9, USP10 inh 8, UCHL1 inh 9, USP7 block -31 and USP30 inh 16.
`Cc1cc(Nc2ccc(Cl)cc2)n2nc(-c3ccco3)nc2n1` gave USP17 inh 36*, USP8 block 9, USP10 inh -7, UCHL1 inh -37, USP7 block -28 and USP30 inh -163.
Screening O=C(NCc1cccnc1)C1CCN(S(=O)(=O)c2ccc3c(c2)CCCC3)CC1 returned USP17 inh 7, USP8 block 9, USP10 inh 7, UCHL1 inh 3, USP7 block -2 and USP30 inh 34*.
